Experimental data from PubChem BioAssay (NCATS).
Records with an inconclusive call do not appear. The source made the active and inactive calls. Unless noted, calls come from the whole dose curve; as a rule, active = well fitted curve in the direction sought with a large enough effect; inconclusive = small, poorly fitted or top-dose-only effect, or another doubt; inactive = no such curve, though single readings can be large; an effect the other way counts as inactive or inconclusive.

Assays:
[1] = target: Ferritin light chain (Equus caballus) (UniProt P02791); assay: qHTS Validation Assay for Identification of Novel General Anesthetics (AID 2323); note: series mostly up to about 77 µM
Sequence of Ferritin light chain (Equus caballus) (P02791 2-175 limits assumed): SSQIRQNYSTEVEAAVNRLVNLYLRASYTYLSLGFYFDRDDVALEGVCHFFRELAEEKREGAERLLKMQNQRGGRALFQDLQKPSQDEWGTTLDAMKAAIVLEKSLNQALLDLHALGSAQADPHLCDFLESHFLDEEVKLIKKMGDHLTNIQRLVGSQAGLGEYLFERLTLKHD
How it was run: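 10 uM horse-spleen apoferritin + 1-AMA (50% saturated, PBS); cpd pin-transferred, 10 min RT. Ex 380/Em 535 nm endpoint. Activity normalized between free 1-AMA and 1-AMA/apoferritin; 4-parameter Hill fit of concentration-response.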

[2] = target: ATP-dependent DNA helicase Q1 (Homo sapiens) (UniProt P46063); assay: qHTS Validation Assay for Inhibitors of RecQ-Like Dna Helicase 1 (RECQ1) (AID 2353)
How it was run: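 RECQ1T1 50 nM; forked duplex (20 bp + 30-nt ss tails) 200 nM, ATP 2 mM final; pH 8.0, 2 mM MgCl2, 2.5 ug/ml poly(dI-dC); 15 min compound preincubation; discontinuous kinetic read over 2 h at RT.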

[3] = Cytometric Cell-Based qHTS for Inhibitors of the mTORC1 Signaling Pathway in MEF (Tsc2-/-, p53-/-) Cells (AID 2660); note: potency is the fitted concentration of half-maximal effect
How it was run: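 Readout: Alexa-488 phospho-rpS6 (Ser235/236) intensity divided by PI intensity, thresholded against 7.5 nM rapamycin wells and reported as % positive cells. PI cell count served as the viability measure. Compound exposure was 24 hrs at 37 degree Celsius.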

[4] = High Content Imaging Cell-Based qHTS for Inhibitors of the mTORC1 Signaling Pathway in MEF Cells (AID 2667); note: potency is the fitted concentration of half-maximal effect
How it was run: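 Read-out is the share of phospho-rpS6-positive cells per well, from Hoechst-normalized Alexa-488 Ser235/236 staining imaged on IN Cell. Cells: WT Tsc2-expressing Tsc2-/-, p53-/- MEFs exposed to compound for 24 hrs.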

[5] = Cytometry Cell-Based qHTS for Inhibitors of the mTORC1 Signaling Pathway in MEF cells (AID 2668); note: potency is the fitted concentration of half-maximal effect
How it was run: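 Read-out: phospho-rpS6 Ser235/236 immunofluorescence normalized to propidium iodide intensity, scored as % active cells against a rapamycin (7.5 nM) threshold. Cells: Tsc2-/-, p53-/- MEFs stably expressing WT Tsc2, compound-treated 24 hrs at 37 degree Celsius.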

[6] = Validation screen for small molecules that induce DNA re-replication in MCF 10A normal breast cells (AID 463097); note: nearly all actives have a fitted effect of over 60% in size
How it was run: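 250 MCF 10A cells/well; compound pin-transferred; 48 hr, 37 C, 5% CO2; Hoechst 40 min; imaged 405/500-530 nm. Hits = more high-intensity nuclei.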

[7] = target: Ubiquitin carboxyl-terminal hydrolase 2 (Homo sapiens) (UniProt O75604); assay: qHTS Validation Assay for Inhibitors of Ubiquitin-specific Protease USP2a Using CHOP2 as the Reporter (AID 463106)
Sequence of Ubiquitin carboxyl-terminal hydrolase 2 (Homo sapiens) (O75604 whole entry, looked up): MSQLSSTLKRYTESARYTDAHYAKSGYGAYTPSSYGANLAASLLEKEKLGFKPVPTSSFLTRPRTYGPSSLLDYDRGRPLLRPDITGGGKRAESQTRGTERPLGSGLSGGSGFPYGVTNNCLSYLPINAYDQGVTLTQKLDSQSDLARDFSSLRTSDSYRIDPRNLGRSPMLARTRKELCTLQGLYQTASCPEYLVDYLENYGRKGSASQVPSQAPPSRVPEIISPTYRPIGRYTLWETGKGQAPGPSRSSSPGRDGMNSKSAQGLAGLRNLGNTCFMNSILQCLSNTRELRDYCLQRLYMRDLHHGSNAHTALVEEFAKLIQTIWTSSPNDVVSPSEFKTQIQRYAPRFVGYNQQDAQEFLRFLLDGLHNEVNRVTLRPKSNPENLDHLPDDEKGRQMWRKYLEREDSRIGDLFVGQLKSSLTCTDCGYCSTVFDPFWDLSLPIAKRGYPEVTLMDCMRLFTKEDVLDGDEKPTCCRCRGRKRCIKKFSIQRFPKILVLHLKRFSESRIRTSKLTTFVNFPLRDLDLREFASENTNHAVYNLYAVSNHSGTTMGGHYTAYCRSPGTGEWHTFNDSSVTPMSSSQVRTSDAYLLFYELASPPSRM
How it was run: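 Fluorescence read-out at Ex 485nm/Em 531nm after 60min RT, following addition of 25nM Ub-CHOP2 plus 25nM reporter substrate to USP2 core (10nM) pretreated 30min with compound. Data normalized to NEM full inhibition; concentration-response curves fitted.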

[8] = target: DNA polymerase III PolC-type (Bacillus subtilis (strain 168)) (UniProt P13267); assay: qHTS Validation Assay for the Inhibitors of DNA Replication in Gram-Positive Bacteria (AID 485295);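 note: reconstituted holoenzyme with PolC plus beta clamp SSB and primase; PicoGreen fluorescence of double-stranded DNA made on primed circular M13 template; series mostly up to about 57 µM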
How it was run: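 PicoGreen fluorescence (ex 480–485/em 535–540 nm) reports dsDNA synthesized on ssM13Gori template with dNTPs/NTPs. Enzyme: holoenzyme rebuilt from purified PolC, beta subunit, SSB and primase. Compound preincubated before substrate addition; RT throughout.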

[9] = target: Tumor susceptibility gene 101 protein (Homo sapiens) (UniProt Q99816); assay: qHTS Validation Assay for Iinhibitors of HIV-1 Budding by Blocking the Interaction of PTAP/TSG101 (AID 485342; calls by dose curve)
Sequence of Tumor susceptibility gene 101 protein (Homo sapiens) (Q99816 whole entry, looked up, the tested form may be a part): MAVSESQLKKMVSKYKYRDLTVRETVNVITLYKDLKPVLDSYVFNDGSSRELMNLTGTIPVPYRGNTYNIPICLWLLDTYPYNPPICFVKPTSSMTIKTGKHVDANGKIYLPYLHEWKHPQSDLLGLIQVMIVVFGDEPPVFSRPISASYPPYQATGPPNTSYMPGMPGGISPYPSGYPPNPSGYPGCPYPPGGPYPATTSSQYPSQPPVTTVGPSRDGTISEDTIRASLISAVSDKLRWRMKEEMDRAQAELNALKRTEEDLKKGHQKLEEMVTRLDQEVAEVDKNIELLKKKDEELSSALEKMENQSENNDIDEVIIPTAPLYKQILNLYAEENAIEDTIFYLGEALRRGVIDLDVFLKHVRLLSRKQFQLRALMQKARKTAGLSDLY
How it was run: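 FP read-out: FITC-PTAP peptide, 50 nM final, binding Tsg101 binding domain, 10 uM final; 20 min r.t.; 10 mM HEPES pH 7.5, 0.15 M NaCl, 0.01% Tween 20, 3 mM EDTA, 0.1 mM TCEP.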

[10] = qHTS Validation Assay to Find Inhibitors of Chronic Active B-Cell Receptor Signaling (AID 485345; active = well fitted curve in the direction sought with a large enough effect in the main read-out, with a control signal flat, not every such curve was filed as active)
How it was run: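 TMD8 ABC-DLBCL cells stably carrying doxycycline-inducible IkappaBalpha–green luciferase fusion plus unfused red luciferase; compounds 46 uM to 3 nM, 4 h at 37C with doxycycline. Corrected green/red luminescence ratio normalized to 10 uM MG-132 and basal cell wells; curves fitted.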

[11] = target: Beta-2 adrenergic receptor (Homo sapiens) (UniProt P07550); assay: qHTS validation assay of beta-arrestin-biased ligands of beta2-adrenergic receptor (AID 485366)
Sequence of Beta-2 adrenergic receptor (Homo sapiens) (P07550 whole entry, looked up): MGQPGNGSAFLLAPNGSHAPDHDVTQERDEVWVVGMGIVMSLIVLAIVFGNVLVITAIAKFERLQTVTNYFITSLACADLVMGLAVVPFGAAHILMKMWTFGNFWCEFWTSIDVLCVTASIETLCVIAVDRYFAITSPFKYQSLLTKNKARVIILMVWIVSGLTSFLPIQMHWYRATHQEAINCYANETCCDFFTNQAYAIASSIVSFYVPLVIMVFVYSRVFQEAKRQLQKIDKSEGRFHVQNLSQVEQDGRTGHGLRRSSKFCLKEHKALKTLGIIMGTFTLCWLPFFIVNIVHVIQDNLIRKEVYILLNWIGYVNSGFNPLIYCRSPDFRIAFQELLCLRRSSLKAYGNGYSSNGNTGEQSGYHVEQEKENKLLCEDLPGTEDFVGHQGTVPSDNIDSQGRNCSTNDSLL
How it was run: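 Agonist activity is measured as luciferase luminescence downstream of beta-arrestin recruitment to recombinant beta2-AR in Tango cells. Exposure lasts 18 hr at 37 degrees C, and curves are categorized by r2, response size and activity.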

[12] = target: ATP-dependent 6-phosphofructokinase (Trypanosoma brucei brucei) (UniProt O15648); assay: qHTS Validation Assay to Find Inhibitors of T. brucei phosphofructokinase (AID 485368)
Sequence of ATP-dependent 6-phosphofructokinase (Trypanosoma brucei brucei) (O15648 whole entry, looked up): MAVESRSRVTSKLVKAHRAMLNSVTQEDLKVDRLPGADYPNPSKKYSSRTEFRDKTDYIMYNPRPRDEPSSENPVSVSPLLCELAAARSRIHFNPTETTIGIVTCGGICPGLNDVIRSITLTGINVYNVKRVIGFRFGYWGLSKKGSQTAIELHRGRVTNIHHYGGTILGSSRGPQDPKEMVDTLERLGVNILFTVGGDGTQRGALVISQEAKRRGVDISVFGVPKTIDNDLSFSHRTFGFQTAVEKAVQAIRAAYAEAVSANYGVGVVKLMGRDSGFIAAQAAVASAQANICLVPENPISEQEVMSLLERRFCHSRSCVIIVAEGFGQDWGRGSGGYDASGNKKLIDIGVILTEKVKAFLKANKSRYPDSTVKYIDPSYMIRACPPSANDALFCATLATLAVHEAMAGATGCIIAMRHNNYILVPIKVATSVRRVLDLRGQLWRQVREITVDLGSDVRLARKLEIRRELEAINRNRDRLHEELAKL
How it was run: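 Inhibition derived from concentration-response curves of luminescence, ranked by r2, response size and curve class; the underlying reaction used 1.25 nM PFK, 0.1 mM ATP and 0.5 mM F6P, 45 min, room temperature.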

[13] = Quantitative high throughput screen for delayed death inhibitors of the malarial parasite plastid, 96 hour incubation (AID 488745); note: nearly all actives have a fitted effect of over 70% in size; note: potency is the fitted concentration of half-maximal effect
How it was run: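 Luciferase-expressing P. falciparum, infected RBCs 2% Hct/0.1% parasitemia (final); 96 h cpd exposure, 37 C, 5% CO2; RPMI 1640 + 0.5% Albumax, bicarbonate, gentamycin. Readout: luminescence loss = growth inhibition.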

[14] = target: Thioredoxin reductase 1, cytoplasmic (Rattus norvegicus) (UniProt O89049); assay: qHTS Assay for Substrates of Mammalian Selenoprotein Thioredoxin Reductase 1 (TrxR1) (AID 488772);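 note: series mostly up to about 57 µM; a drop in NADPH fluorescence below the no-compound background marks a TrxR1 substrate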
Sequence of Thioredoxin reductase 1, cytoplasmic (Rattus norvegicus) (O89049 whole entry, looked up): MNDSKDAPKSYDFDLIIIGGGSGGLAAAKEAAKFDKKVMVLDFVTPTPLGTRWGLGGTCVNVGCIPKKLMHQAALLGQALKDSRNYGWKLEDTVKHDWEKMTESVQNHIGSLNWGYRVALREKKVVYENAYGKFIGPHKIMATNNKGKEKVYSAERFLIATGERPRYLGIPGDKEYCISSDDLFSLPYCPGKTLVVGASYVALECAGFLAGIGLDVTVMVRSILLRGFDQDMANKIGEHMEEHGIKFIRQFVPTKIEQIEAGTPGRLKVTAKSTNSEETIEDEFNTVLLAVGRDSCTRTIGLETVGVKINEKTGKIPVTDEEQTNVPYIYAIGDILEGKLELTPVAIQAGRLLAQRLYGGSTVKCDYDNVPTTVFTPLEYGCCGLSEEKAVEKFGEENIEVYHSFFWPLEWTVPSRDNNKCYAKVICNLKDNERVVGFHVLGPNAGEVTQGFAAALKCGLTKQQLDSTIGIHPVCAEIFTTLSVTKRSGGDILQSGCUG
How it was run: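 In this dual-purpose format, potential substrates are identified from the first fluorescence read after selenite addition, not from the 8-minute delta. Rat enzyme is preincubated with NADPH and then with compound at ~22 deg C.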

[15] = target: Flap endonuclease 1 (Homo sapiens) (UniProt P39748); assay: qHTS Validation Assay for the Inhibitors of Human Flap endonuclease 1 (FEN1) (AID 488816); note: potency is the fitted concentration of half-maximal effect
How it was run: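 Enzyme reagent 10 nM; cpds pinned; 15 min RT preinc.; substrate 50 nM final; reads t=0 and 15 min; no-enzyme buffer wells as neg. control; normalized data, 4-parameter Hill fit.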

[16] = target: M-phase phosphoprotein 8 (Homo sapiens) (UniProt Q99549); assay: qHTS Validation Assay for Inhibitors for MPP8 Chromodomain Interactions with Methylated Histone Tails (AID 488949); note: nearly all actives have a fitted effect of over 55% in size; note: potency is the fitted concentration of half-maximal effect
Sequence of M-phase phosphoprotein 8 (Homo sapiens) (Q99549 whole entry, looked up): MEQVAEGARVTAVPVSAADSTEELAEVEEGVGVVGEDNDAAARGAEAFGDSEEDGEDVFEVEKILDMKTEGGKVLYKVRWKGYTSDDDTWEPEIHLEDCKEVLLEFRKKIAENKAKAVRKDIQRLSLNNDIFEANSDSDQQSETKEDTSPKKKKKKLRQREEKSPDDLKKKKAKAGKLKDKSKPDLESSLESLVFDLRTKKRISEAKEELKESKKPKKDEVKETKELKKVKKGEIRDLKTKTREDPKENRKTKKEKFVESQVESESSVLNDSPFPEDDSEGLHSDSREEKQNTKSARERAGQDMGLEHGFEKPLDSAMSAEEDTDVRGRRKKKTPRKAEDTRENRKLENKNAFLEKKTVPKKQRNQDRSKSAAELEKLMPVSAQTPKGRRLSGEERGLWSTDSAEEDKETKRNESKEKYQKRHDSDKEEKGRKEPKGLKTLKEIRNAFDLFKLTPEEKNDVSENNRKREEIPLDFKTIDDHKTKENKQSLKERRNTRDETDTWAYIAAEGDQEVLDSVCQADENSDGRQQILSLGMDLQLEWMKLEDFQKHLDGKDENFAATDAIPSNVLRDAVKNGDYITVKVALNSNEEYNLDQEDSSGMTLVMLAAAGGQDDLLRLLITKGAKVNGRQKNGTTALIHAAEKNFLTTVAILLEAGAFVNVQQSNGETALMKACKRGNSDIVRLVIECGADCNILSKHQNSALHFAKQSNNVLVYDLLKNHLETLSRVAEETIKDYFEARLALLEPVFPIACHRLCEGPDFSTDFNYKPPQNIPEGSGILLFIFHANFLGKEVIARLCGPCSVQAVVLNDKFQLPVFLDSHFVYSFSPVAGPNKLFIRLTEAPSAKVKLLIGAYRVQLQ
How it was run: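 AlphaScreen read-out: streptavidin donor and nickel chelate acceptor beads (final 10 ug/mL), 30 min in the dark at RT. Complex of 50 nM MPP8 and 50 nM b-H3(1-18)K9me3 peptide had been exposed to compounds for 30 min beforehand.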

[17] = target: RecQ-like DNA helicase BLM (Homo sapiens) (UniProt P54132); assay: qHTS Validation Assay for Inhibitors of Bloom's syndrome helicase (BLM) (AID 2364)
Sequence of RecQ-like DNA helicase BLM (Homo sapiens) (P54132 whole entry, looked up): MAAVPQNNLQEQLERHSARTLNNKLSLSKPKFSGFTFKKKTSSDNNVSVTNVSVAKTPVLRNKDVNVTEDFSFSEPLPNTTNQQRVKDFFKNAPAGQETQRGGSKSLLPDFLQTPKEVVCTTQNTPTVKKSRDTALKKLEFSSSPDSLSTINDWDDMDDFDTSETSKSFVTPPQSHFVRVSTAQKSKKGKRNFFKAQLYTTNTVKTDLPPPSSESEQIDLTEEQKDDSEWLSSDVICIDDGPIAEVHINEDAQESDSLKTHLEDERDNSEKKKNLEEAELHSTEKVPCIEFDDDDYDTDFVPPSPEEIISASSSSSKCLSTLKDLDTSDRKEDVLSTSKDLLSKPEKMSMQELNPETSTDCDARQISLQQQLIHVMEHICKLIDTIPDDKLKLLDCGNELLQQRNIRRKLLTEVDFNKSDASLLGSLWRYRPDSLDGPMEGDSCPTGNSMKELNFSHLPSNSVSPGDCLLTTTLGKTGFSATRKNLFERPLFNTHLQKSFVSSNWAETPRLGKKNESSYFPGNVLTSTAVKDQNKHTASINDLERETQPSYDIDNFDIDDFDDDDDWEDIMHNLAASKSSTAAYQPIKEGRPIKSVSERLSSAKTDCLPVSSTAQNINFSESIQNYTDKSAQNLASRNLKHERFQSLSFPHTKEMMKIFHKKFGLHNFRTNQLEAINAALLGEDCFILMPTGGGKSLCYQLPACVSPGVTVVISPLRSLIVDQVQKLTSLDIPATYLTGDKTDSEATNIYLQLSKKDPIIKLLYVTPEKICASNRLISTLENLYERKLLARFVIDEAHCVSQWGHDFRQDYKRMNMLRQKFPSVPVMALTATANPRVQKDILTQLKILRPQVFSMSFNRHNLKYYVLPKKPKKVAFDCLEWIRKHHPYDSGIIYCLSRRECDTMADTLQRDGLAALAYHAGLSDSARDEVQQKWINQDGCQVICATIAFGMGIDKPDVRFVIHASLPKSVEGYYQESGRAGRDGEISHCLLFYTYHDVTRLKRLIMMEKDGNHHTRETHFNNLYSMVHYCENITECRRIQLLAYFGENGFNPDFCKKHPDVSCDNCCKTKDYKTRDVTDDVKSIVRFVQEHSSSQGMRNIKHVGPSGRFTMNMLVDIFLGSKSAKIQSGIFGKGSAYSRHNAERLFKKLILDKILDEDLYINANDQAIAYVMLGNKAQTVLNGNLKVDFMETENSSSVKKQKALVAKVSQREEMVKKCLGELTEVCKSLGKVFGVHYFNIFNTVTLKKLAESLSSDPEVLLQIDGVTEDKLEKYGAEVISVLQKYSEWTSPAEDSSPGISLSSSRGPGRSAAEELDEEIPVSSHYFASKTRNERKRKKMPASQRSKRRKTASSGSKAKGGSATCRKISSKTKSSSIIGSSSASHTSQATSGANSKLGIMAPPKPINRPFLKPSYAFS
How it was run: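 50 nM BLM preincubated 15 min at room temperature with compound in pH 8.0 Tris buffer containing 2.5 ug/ml poly(dI-dC); started with 200 nM TAMRA/BHQ-2 forked duplex and 2 mM ATP (final). Unwinding read as TAMRA fluorescence increase, two reads 2 h apart.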

[18] = High Content Imaging Cell-Based qHTS for Inhibitors of the mTORC1 Signaling Pathway in MEF (Tsc2-/-, p53-/-) Cells (AID 2666);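 note: percent of cells scored positive for phospho-rpS6 Ser235/236 immunostaining by imaging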
How it was run: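 MEF Tsc2-/- p53-/- (empty vector), DMEM/10% FBS; cpd 24 h 37 °C; PFA fix, Alexa-488 p-rpS6 S235/236 Ab, Hoechst; imaged; rapamycin-defined inhibition; % positive cells/well.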

Measured: Potency

CC(C)C(=O)c1c(C(C)C)nn2ccccc12
not listed: [17] | [18]
inactive: all other assays above

CCN(CC)CCCC(C)Nc1c2ccc(Cl)cc2nc2ccc(OC)cc12 (stereo unspecified)
active: [3] 16.5 µM | [4] 14.7 µM | [13] 0.0117 µM | [15] 15 µM
inactive: [17] | [8] | [9] | [11] | [12] | [14]

CN(C)CC[C@@H](c1ccc(Cl)cc1)c1ccccn1
not listed: [12] | [16] | [17] | [18]
inactive: all other assays above

CNCC(O)c1ccc(O)c(O)c1 (stereo unspecified)
not listed: [10] | [11] | [15] | [16] | [17] | [18]
inactive: all other assays above

CC1=C(CC(=O)O)c2cc(F)ccc2/C1=C\c1ccc(S(C)=O)cc1 (stereo unspecified)
not listed: [1] | [12] | [16] | [17] | [18]
inactive: all other assays above

C[C@]12CC[C@@H]3c4ccc(O)cc4CC[C@H]3[C@@H]1CCC2=O
not listed: [10] | [13] | [16] | [17] | [18]
inactive: all other assays above

CC(=O)OCC(=O)[C@@]1(O)CC[C@H]2[C@@H]3CCC4=CC(=O)CC[C@]4(C)[C@H]3C(=O)C[C@@]21C
not listed: [16] | [17] | [18]
inactive: all other assays above

CCCn1cnc2c1c(=O)n(CCCCC(C)=O)c(=O)n2C
not listed: [10] | [16] | [17] | [18]
inactive: all other assays above

CSc1ccc2c(c1)N(CCC1CCCCN1C)c1ccccc1S2 (stereo unspecified)
active: [16] 11.2 µM
not listed: [3] | [5] | [6] | [10] | [12] | [13] | [18]
inactive: all other assays above

CSc1ccc2c(c1)C(N1CCN(C)CC1)Cc1ccccc1S2 (stereo unspecified)
inactive: [2] | [17] | [4] | [7] | [8] | [9] | [11] | [12] | [14] | [15]

COCCOC(=O)C1=C(C)NC(C)=C(C(=O)OC/C=C/c2ccccc2)C1c1cccc([N+](=O)[O-])c1 (stereo unspecified)
not listed: [1] | [2] | [6] | [10] | [13] | [17] | [18]
inactive: all other assays above

CN1CCN(C2Cc3ccccc3Sc3ccc(Cl)cc32)CC1 (stereo unspecified)
not listed: [1] | [3] | [4] | [5] | [6] | [10] | [16]
inactive: all other assays above

CC(C)(C)[C@]1(O)CCN2C[C@H]3c4ccccc4CCc4cccc(c43)[C@@H]2C1
active: [5] 5.85 µM
not listed: [1] | [2] | [6] | [13] | [16] | [17] | [18]
inactive: all other assays above
